{
  "source": "the supplement of paper PMC6331611",
  "note": "± gives the standard deviation of the averaged measurements. The full ranking holds about 1,600 compounds; the median of “normalized growth (OD600, IQM-normalized) in LPM” is about 1, and the lowest 2% start at about 0.014. The entries come from a sample that favours the lowest values as a whole.",
  "data": [
    {"system": "Salmonella enterica serovar Typhimurium SL1344", "test": "normalized growth (OD600, IQM-normalized) in LPM (fraction of plate interquartile mean); higher = more bacterial growth (less inhibition)", "conditions": "LPM pH 5.8; 10 µM; 16 h", "values": [
      {"smiles": "C[CH2][Hg][S]c1ccccc1C(=O)[O-].[Na+]", "normalized growth": "0.00984 ± 0.0003"},
      {"smiles": "NC(=O)C[S+]([O-])C(c1ccccc1)c1ccccc1", "note": "(stereo not given)", "normalized growth": "0.865 ± 0.082"},
      {"smiles": "O=C1CCO1", "normalized growth": "0.959 ± 0.039"},
      {"smiles": "CC[C@H]1CN2CC[C@H]1C[C@@H]2[C@@H](O)c1ccnc2ccc(OC)cc12", "normalized growth": "0.912 ± 0.022"},
      {"smiles": "CC(C)C[C@H]1C(=O)N2CCC[C@H]2[C@]2(O)O[C@](NC(=O)[C@@H]3C=C4c5cccc6[nH]c(Br)c(c56)C[C@H]4N(C)C3)(C(C)C)C(=O)N12", "normalized growth": "0.947 ± 0.03"},
      {"smiles": "CC(Cc1ccc(O)cc1)NCC(O)c1cc(O)cc(O)c1", "note": "(stereo not given)", "normalized growth": "1.087 ± 0.0059"},
      {"smiles": "CCOP(=S)(OCC)Oc1nc(Cl)c(Cl)cc1Cl", "normalized growth": "1.33 ± 0.11"},
      {"smiles": "C[N+]12CCC(CC1)C(OC(=O)C(O)(c1ccccc1)c1ccccc1)C2", "note": "(stereo not given)", "normalized growth": "1.05 ± 0.026"},
      {"smiles": "CCCCOC(=O)c1ccccc1C(=O)OCCCC", "normalized growth": "1.363 ± 0.0046"},
      {"smiles": "O=[N+]([O-])C(Br)(CO)CO", "normalized growth": "0.786 ± 0.02"},
      {"smiles": "C[N+]1(C)CCCC(OC(=O)C(O)(c2ccccc2)c2ccccc2)C1", "note": "(stereo not given)", "normalized growth": "1.1 ± 0.011"},
      {"smiles": "CCn1cc(C(=O)O)c(=O)c2cc3c(cc21)OCO3", "normalized growth": "0.00952 ± 0.00073"},
      {"smiles": "Oc1ccc(Cl)cc1", "normalized growth": "0.971 ± 0.012"},
      {"smiles": "Oc1cc(Cl)ccc1Oc1ccc(Cl)cc1Cl", "normalized growth": "0.00811 ± 0.00016"},
      {"smiles": "O=[N+]([O-])O[C@@H]1CO[C@H]2[C@@H]1OC[C@@H]2O", "normalized growth": "1.11 ± 0.026"},
      {"smiles": "Oc1noc2c1CCNC2", "normalized growth": "0.948 ± 0.041"},
      {"smiles": "[O-][n+]1ccccc1[S-].[O-][n+]1ccccc1[S-].[Zn+2]", "normalized growth": "0.00799 ± 0.00024"},
      {"smiles": "Oc1ccc2c3c1O[C@H]1[C@@H](O)CC[C@@]4(O)[C@@H](C2)N(CC2CCC2)CC[C@]314", "normalized growth": "0.92 ± 0.12"},
      {"smiles": "CC(C)=CC1C(C(=O)OCc2cccc(Oc3ccccc3)c2)C1(C)C", "note": "(stereo not given)", "normalized growth": "0.894 ± 0.04"},
      {"smiles": "CC(C)(O)C(Cl)(Cl)Cl", "normalized growth": "1 ± 0.032"},
      {"smiles": "Cc1ccc(O)cc1.Cc1cccc(O)c1.Cc1ccccc1O", "normalized growth": "0.955 ± 0.19"},
      {"smiles": "Oc1ccc(Cl)cc1Cc1cc(Cl)ccc1O", "normalized growth": "0.895 ± 0.086"},
      {"smiles": "CC(=O)[O][Hg][c]1ccccc1", "normalized growth": "0.0096 ± 0.00029"},
      {"smiles": "NP(N)(=O)NC(=O)c1ccc(F)cc1", "normalized growth": "1.06 ± 0.017"},
      {"smiles": "O=C([O-])Cc1ccccc1.[Na+]", "normalized growth": "1.14 ± 0.026"}
    ]}
  ]
}
